# Data as given in PubChem BioAssay (NCATS).
# Inconclusive results are not listed. Where a call stands in place of a potency, no number is given. Unmarked numbers belong to inactive results. The source made the active and inactive calls. The call rests on the fitted dose curve; in most records, active means well fitted inhibition curve with a large enough effect; inconclusive means small, poorly fitted or top-dose-only effect; inactive means flat fitted curve, though single readings scatter.
# Legend:
# CRL-7250 = normal cell line; assay: Cytotoxic Profiling of Annotated Libraries Using Quantitative High-Throughput Screening (AID 1296008); conditions: Five cell lines viability, CellTiter-Glo ATP luminescence, 48-72 h; active compounds read low
# Outline: (§1)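 Cytotoxicity was measured as CellTiter-Glo ATP luminescence, read after 10 min at room temperature. Compound treatment of the cells lasted 48 or 72 hr at 37 degrees Celsius in a qHTS format.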
# HEK293 = assay: as above; conditions: Five cell lines viability, CellTiter-Glo ATP luminescence, 48-72 h; active compounds read low
# Outline: as §1
# HaCat [1] = assay: as above; conditions: Five cell lines viability, CellTiter-Glo ATP luminescence, 48-72 h; active compounds read low
# Outline: as §1
# KB-3-1 = assay: as above; conditions: Five cell lines viability, CellTiter-Glo ATP luminescence, 48-72 h, active compounds read low
# Outline: as §1
# NIH3T3 = assay: as above; conditions: Five cell lines viability, CellTiter-Glo ATP luminescence, 48-72 h; active compounds read low
# Outline: as §1
# HACAT [2] = assay: qHTS assay to identify novel small-molecules to repurpose for Merkel cell carcinoma treatment (AID 1296009); conditions: MCC and control cell lines, CellTiter-Glo viability, 72 h; at 44.8 µM (top of the series) unless noted
# Outline: (§2)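 72 hr, 37 degree celsius; NPC 8-pt / MIPE 11-pt dose response; compound pinned in DMSO; CellTiter-Glo, 10 min RT, luminescence; normalized to no-cell and DMSO controls.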
# MCC-13 = assay: as above; conditions: MCC and control cell lines, CellTiter-Glo viability, 72 h; series mostly up to 46 µM
# Outline: as §2
# MCC-26 = assay: as above; conditions: MCC and control cell lines, CellTiter-Glo viability, 72 h; series mostly up to 46 µM
# Outline: as §2
# MKL-1 = assay: as above; conditions: MCC and control cell lines, CellTiter-Glo viability, 72 h; series mostly up to 46 µM
# Outline: as §2
# P94_40 = assay: qHTS profiling for inhibitors of Plasmodium falciparum proliferation (AID 504749); further: potency means the concentration at half of the fitted maximal effect; conditions: P. falciparum in erythrocytes, SYBR Green DNA, 72 h; series mostly up to 28.7 µM
# Outline: (§3)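 Infected RBCs, 0.3% parasitemia/2.5% Hct final; cpd 72 h, 37 C, 5% CO2; lysis buffer with saponin/triton/SYBR Green I, o/n RT dark; FI 485/535; norm. to artemisinin (0.29 uM) and DMSO.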
# PAD = assay: as above; conditions: P. falciparum in erythrocytes, SYBR Green DNA, 72 h; series mostly up to 28.7 µM
# Outline: as §3
# PC15 = assay: as above; conditions: P. falciparum in erythrocytes, SYBR Green DNA, 72 h; series mostly up to 28.7 µM
# Outline: as §3
# PC26 = assay: as above; conditions: P. falciparum in erythrocytes, SYBR Green DNA, 72 h; series mostly up to 28.7 µM
# Outline: as §3
# PC49 = assay: as above; conditions: P. falciparum in erythrocytes, SYBR Green DNA, 72 h; series mostly up to 28.7 µM
# Outline: as §3
# SC27B = assay: as above; conditions: P. falciparum in erythrocytes, SYBR Green DNA, 72 h; series mostly up to 28.7 µM
# Outline: as §3
# TAB109 = assay: as above; conditions: P. falciparum in erythrocytes, SYBR Green DNA, 72 h; series mostly up to 28.7 µM
# Outline: as §3
# TAB113 = assay: as above; conditions: P. falciparum in erythrocytes, SYBR Green DNA, 72 h; series mostly up to 28.7 µM
# Outline: as §3
# TAB165 = assay: as above; conditions: P. falciparum in erythrocytes, SYBR Green DNA, 72 h; series mostly up to 28.7 µM
# Outline: as §3
# W2 = assay: as above; conditions: P. falciparum in erythrocytes, SYBR Green DNA, 72 h; series mostly up to 28.7 µM
# Outline: as §3
# HEK293T = assay: qHTS assay to identify novel small-molecules to repurpose for Merkel cell carcinoma treatment (AID 1296009); conditions: MCC and control cell lines, CellTiter-Glo viability, 72 h; at 44.8 µM (top of the series) unless noted
# Outline: as §2
# Further: nearly all actives have a fitted effect of over 60% in size.
smiles,measurement,setting,value
CCN[C@H]1CN(CCCOC)S(=O)(=O)c2sc(S(N)(=O)=O)cc21,max response,CRL-7250,2.64%
same,max response,HEK293,-2.35%
same,outcome,HaCat [1],inactive
same,max response,KB-3-1,14.5%
same,outcome,NIH3T3,inactive
same,outcome,HACAT [2],inactive
same,outcome,MCC-13,inactive
same,outcome,MCC-26,inactive
same,outcome,MKL-1,inactive
CC[C@H](C)[C@H](N)C(=O)O,max response,CRL-7250,-1.3%
same,max response,HEK293,-2.12%
same,outcome,HaCat [1],inactive
same,max response,KB-3-1,-15.9%
same,max response,NIH3T3,-5.18%
same,outcome,HACAT [2],inactive
same,outcome,MCC-13,inactive
same,outcome,MCC-26,inactive
same,outcome,MKL-1,inactive
COc1ccc2cc(CCC(C)=O)ccc2c1,Potency,P94_40,inactive
same,Potency,PAD,inactive
same,Potency,PC15,inactive
same,Potency,PC26,inactive
same,Potency,PC49,inactive
same,Potency,SC27B,inactive
same,Potency,TAB109,inactive
same,Potency,TAB113,inactive
same,Potency,TAB165,inactive
same,Potency,W2,inactive
same,outcome,CRL-7250,inactive
same,outcome,HEK293,inactive
same,outcome,HaCat [1],inactive
same,max response,KB-3-1,-1.62%
same,max response,NIH3T3,-0.0731%
same,outcome,HACAT [2],inactive
same,outcome,HEK293T,inactive
same,outcome,MCC-13,inactive
same,outcome,MCC-26,inactive
same,outcome,MKL-1,inactive
CCOC(=O)OC(C)OC(=O)[C@@H]1N2C(=O)[C@@H](NC(=O)[C@H](N)c3ccccc3)[C@H]2SC1(C)C (some centres undefined),max response,CRL-7250,-4.78%
same,max response,HEK293,-9.36%
same,outcome,HaCat [1],inactive
same,max response,KB-3-1,-3.71%
same,outcome,NIH3T3,inactive
same,outcome,HACAT [2],inactive
same,outcome,MCC-13,inactive
same,outcome,MCC-26,inactive
same,outcome,MKL-1,inactive
C[N+]1(C)CCCC(OC(=O)C(O)(c2ccccc2)c2ccccc2)C1 (centres undefined),max response,CRL-7250,2.14%
same,max response,HEK293,-3.74%
same,outcome,HaCat [1],inactive
same,max response,KB-3-1,-3.88%
same,max response,NIH3T3,4.37%
same,outcome,HACAT [2],inactive
same,outcome,MCC-13,inactive
same,outcome,MCC-26,inactive
same,outcome,MKL-1,inactive
CC1(C)S[C@@H]2[C@H](N=CN3CCCCCC3)C(=O)N2[C@H]1C(=O)O,max response,CRL-7250,-6.32%
same,max response,HEK293,-2.19%
same,outcome,HaCat [1],inactive
same,max response,KB-3-1,-4.82%
same,outcome,NIH3T3,inactive
same,outcome,HACAT [2],inactive
same,outcome,MCC-13,inactive
same,outcome,MCC-26,inactive
same,outcome,MKL-1,inactive
COCC(=O)Nc1c(I)c(C(=O)NCC(O)CO)c(I)c(C(=O)N(C)CC(O)CO)c1I (centres undefined),max response,CRL-7250,-2.09%
same,max response,HEK293,-5.16%
same,outcome,HaCat [1],inactive
same,max response,KB-3-1,11.7%
same,max response,NIH3T3,1.05%
same,outcome,HACAT [2],inactive
same,outcome,MCC-13,inactive
same,outcome,MCC-26,inactive
same,outcome,MKL-1,inactive
COc1ccccc1OCC(O)CO (centres undefined),outcome,CRL-7250,inactive
same,max response,HEK293,-2.29%
same,outcome,HaCat [1],inactive
same,max response,KB-3-1,4.34%
same,outcome,NIH3T3,inactive
same,outcome,HACAT [2],inactive
same,outcome,MCC-13,inactive
same,outcome,MCC-26,inactive
same,outcome,MKL-1,inactive
C[n+]1ccccc1/C=N/O,max response,CRL-7250,-2.33%
same,max response,HEK293,-5.72%
same,outcome,HaCat [1],inactive
same,max response,KB-3-1,-1.46%
same,outcome,NIH3T3,inactive
same,outcome,HACAT [2],inactive
same,outcome,MCC-13,inactive
same,outcome,MCC-26,inactive
same,outcome,MKL-1,inactive
O=C(/C=C/c1ccc(O)c(O)c1)O[C@@H]1C[C@@](OC(=O)/C=C/c2ccc(O)c(O)c2)(C(=O)O)C[C@@H](O)[C@@H]1O,max response,CRL-7250,-6.43%
same,max response,HEK293,-4.83%
same,outcome,HaCat [1],inactive
same,max response,KB-3-1,-0.0821%
same,max response,NIH3T3,-0.0883%
same,outcome,HACAT [2],inactive
same,outcome,MCC-13,inactive
same,outcome,MCC-26,inactive
same,outcome,MKL-1,inactive
CCOc1ccccc1O[C@H](c1ccccc1)[C@H]1CNCCO1,outcome,CRL-7250,inactive
same,max response,HEK293,2.57%
same,outcome,HaCat [1],inactive
same,max response,KB-3-1,2.06%
same,max response,NIH3T3,1.71%
same,outcome,HACAT [2],inactive
same,outcome,MCC-13,inactive
same,outcome,MCC-26,inactive
same,outcome,MKL-1,inactive
O=C1C(c2[nH]c3ccccc3c2O)=Nc2ccccc21,Potency,PC49,inactive
same,Potency,TAB165,14.1 µM (active)
same,max response,CRL-7250,1.26%
same,outcome,HEK293,inactive
same,outcome,HaCat [1],inactive
same,max response,KB-3-1,4.4%
same,max response,NIH3T3,4.36%
same,outcome,HACAT [2],inactive
same,outcome,HEK293T,inactive
same,outcome,MCC-13,inactive
same,outcome,MCC-26,inactive
same,outcome,MKL-1,inactive
CCCNC(C)C(=O)Nc1c(C)csc1C(=O)OC (centres undefined),outcome,CRL-7250,inactive
same,max response,HEK293,-4.55%
same,outcome,HaCat [1],inactive
same,max response,KB-3-1,-16.9%
same,outcome,NIH3T3,inactive
same,outcome,HACAT [2],inactive
same,outcome,MCC-13,inactive
same,outcome,MCC-26,inactive
same,outcome,MKL-1,inactive
CC[N+](CC)(CC(=O)Nc1c(C)cccc1C)Cc1ccccc1,Potency,P94_40,inactive
same,Potency,PAD,inactive
same,Potency,PC15,inactive
same,Potency,PC26,inactive
same,Potency,PC49,inactive
same,Potency,SC27B,inactive
same,Potency,TAB109,inactive
same,Potency,TAB113,inactive
same,Potency,TAB165,inactive
same,max response,CRL-7250,-0.938%
same,max response,HEK293,3.4%
same,outcome,HaCat [1],inactive
same,max response,KB-3-1,-3.17%
same,max response,NIH3T3,1.97%
same,outcome,HACAT [2],inactive
same,outcome,MCC-13,inactive
same,outcome,MCC-26,inactive
same,outcome,MKL-1,inactive
Cc1cc(O)cc(C)c1Cl,Potency,PC26,12 µM (active)
same,Potency,SC27B,inactive
same,Potency,W2,7.57 µM (active)
same,max response,CRL-7250,-1.3%
same,outcome,HEK293,inactive
same,outcome,HaCat [1],inactive
same,max response,KB-3-1,4.13%
same,max response,NIH3T3,1.17%
same,outcome,HACAT [2],inactive
same,outcome,HEK293T,inactive
same,outcome,MCC-13,inactive
same,outcome,MCC-26,inactive
same,outcome,MKL-1,inactive
COc1ccc(NS(=O)(=O)c2ccc(N)cc2)nn1,Potency,P94_40,inactive
same,Potency,PAD,inactive
same,Potency,PC15,inactive
same,Potency,PC26,inactive
same,Potency,PC49,inactive
same,Potency,SC27B,inactive
same,Potency,TAB109,inactive
same,Potency,TAB113,inactive
same,Potency,TAB165,inactive
same,Potency,W2,inactive
same,max response,CRL-7250,3.69%
same,outcome,HEK293,inactive
same,outcome,HaCat [1],inactive
same,max response,KB-3-1,14.2%
same,max response,NIH3T3,-9.1%
same,outcome,HACAT [2],inactive
same,outcome,HEK293T,inactive
same,outcome,MCC-13,inactive
same,outcome,MCC-26,inactive
same,outcome,MKL-1,inactive
O=C1c2cccc(O)c2C(=O)c2c(O)cccc21,Potency,P94_40,inactive
same,Potency,PAD,inactive
same,Potency,PC15,inactive
same,Potency,PC26,inactive
same,Potency,PC49,inactive
same,Potency,SC27B,inactive
same,Potency,TAB109,inactive
same,Potency,TAB113,inactive
same,Potency,TAB165,inactive
same,max response,CRL-7250,-1.24%
same,max response,HEK293,-0.119%
same,outcome,HaCat [1],inactive
same,max response,KB-3-1,2.38%
same,max response,NIH3T3,-0.518%
same,outcome,HACAT [2],inactive
same,outcome,MCC-13,inactive
same,outcome,MCC-26,inactive
same,outcome,MKL-1,inactive
CC(C)NC[C@@H](O)COc1ccc(CC(N)=O)cc1,max response,CRL-7250,-2.68%
same,outcome,HEK293,inactive
same,outcome,HaCat [1],inactive
same,max response,KB-3-1,3.62%
same,max response,NIH3T3,-2.96%
same,outcome,HACAT [2],inactive
same,outcome,HEK293T,inactive
same,outcome,MCC-13,inactive
same,outcome,MCC-26,inactive
same,outcome,MKL-1,inactive
Nc1ncnc2c1ncn2[C@@H]1O[C@H](COP(=O)(O)O)[C@@H](O)[C@H]1O,Potency,P94_40,inactive
same,Potency,PAD,inactive
same,Potency,PC15,inactive
same,Potency,PC26,inactive
same,Potency,SC27B,inactive
same,Potency,TAB109,inactive
same,Potency,TAB113,inactive
same,Potency,TAB165,inactive
same,Potency,W2,inactive
same,outcome,CRL-7250,inactive
same,outcome,HEK293,inactive
same,outcome,HaCat [1],inactive
same,max response,KB-3-1,-9.67%
same,max response,NIH3T3,4.32%
same,outcome,HACAT [2],inactive
same,outcome,HEK293T,inactive
same,outcome,MCC-13,inactive
same,outcome,MCC-26,inactive
same,outcome,MKL-1,inactive
